GLS inhibitor = glutaminase GLS (human) inhibition. Potency, µM (series often up to 45.5 µM), usual class: inhibitors. AID 624170. GLS enzymatic activity, qHTS titration. O94925. actives 0.21% (n = 410,000)
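Human kidney-isoform GLS in 45 mM KH2PO4 pH 8.2, 0.02% Tween-20, with compound, started with 1mM L-Glutamine (added stock). Glutamate oxidase/HRP/Amplex red coupled fluorescence read at start and after 30 min at RT.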
G9a inh = G9a (human) methyltransferase inhibition; Q96KQ7; G9a H3K9 monomethylation, AlphaScreen, 2 h; Potency, µM (top dose mostly 102 µM), hits mostly inhibitors; actives 8.8% (n = 350,000); further: nearly all actives have a fitted effect of over 75% in size
Target sequence (Q96KQ7 913-1193 limits assumed): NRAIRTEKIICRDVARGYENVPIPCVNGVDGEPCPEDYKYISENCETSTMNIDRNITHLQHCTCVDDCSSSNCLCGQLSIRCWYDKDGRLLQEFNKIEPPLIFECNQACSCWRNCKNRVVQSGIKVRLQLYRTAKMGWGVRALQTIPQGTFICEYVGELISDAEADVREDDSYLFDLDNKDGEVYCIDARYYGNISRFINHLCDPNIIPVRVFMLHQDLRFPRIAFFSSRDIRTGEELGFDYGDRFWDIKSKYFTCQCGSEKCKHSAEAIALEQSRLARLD
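Chemiluminescent proximity detection of H3K9 monomethylation, read after 10 min bead incubation in the dark. Reaction: 20 nM G9a, 500 nM biotin-H3K9 peptide, 20 uM SAM cofactor, 2 h, room temperature, following 15 min enzyme-compound preincubation.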
JMJD2A Tudor inh = JMJD2A Tudor domain (human) inhibition | O75164 | AlphaScreen JMJD2A-Tudor / H3K4me3 peptide binding | Potency, µM (highest dose often 114 µM), most hits filed as inhibitors | actives 4.4% (n = 390,000) | AID 504339; further: nearly all actives have a fitted effect of over 50% in size
BAZ2B inh = blocks human BAZ2B; Q9UIF8; AlphaScreen BAZ2B-H3K14Ac peptide displacement; Potency, µM (top dose mostly 114 µM), hits mostly inhibitors; actives 4.4% (n = 360,000); further: nearly all actives have a fitted effect of over 60% in size
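AlphaScreen displacement of biotin-H3(5-23)K14Ac peptide (50 nM final) from BAZ2B (50 nM final) in PBS pH 7.4, 0.01% Tween-20; complex preformed 30 min RT, then compounds (top 110 uM) 30 min RT, beads 20 min dark.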
HP1b chromo inh = blocks HP1-beta chromodomain binding to methylated histone tails. AlphaScreen HP1-beta / biotin-H3K9me3 peptide binding. P83916. Potency, µM (top dose mostly 114 µM), actives largely listed as inhibitors. actives 0.56% (n = 390,000). AID 540317; further: nearly all actives have a fitted effect of over 70% in size
Target sequence (P83916 whole entry, looked up): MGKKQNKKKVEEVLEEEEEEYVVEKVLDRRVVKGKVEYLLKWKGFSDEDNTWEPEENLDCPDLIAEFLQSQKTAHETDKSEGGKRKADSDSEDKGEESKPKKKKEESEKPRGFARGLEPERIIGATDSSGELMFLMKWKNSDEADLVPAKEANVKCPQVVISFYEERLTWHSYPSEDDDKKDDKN
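HP1-beta protein (50 nM final) preincubated 30 min at room temperature with biotinylated H3(1-18)K9me3 peptide (50 nM) in PBS pH 7.4, 0.01% Tween-20, then compound added for 30 min. AlphaScreen streptavidin donor/nickel chelate acceptor beads (10 ug/mL final), 30 min dark, luminescence read.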
L3MBTL1 block = L3MBTL1 (human) inhibition. AlphaScreen L3MBTL1–H3K9me1 peptide binding. Potency, µM (titrated, usually from 57.1 µM), usual class: inhibitors. actives 0.66% (n = 230,000); further: nearly all actives have a fitted effect of over 60% in size
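AlphaScreen proximity signal between nickel-chelate acceptor and streptavidin donor beads (final 10 ug/mL) reports binding of 50 nM L3MBTL1 to 75 nM biotin-H3 K9me1 peptide; complex incubated with compounds 30 min at room temperature; cefsulodin titration as control.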
Numbers stand for hits; . = inactive; ? = inconclusive; / = not tested or not shown; ! = repeats disagree; [ ] = remark or other dose. Sampled rows, rich in hits. Any-hit rate of the full collection: about 10%. The call rests on the fitted dose curve; in most records, active means well fitted curve in the direction sought with a large enough effect; inconclusive means small, poorly fitted or top-dose-only effect, or another doubt; inactive means no such curve, though single readings can be large; an effect the other way counts as inactive or inconclusive.

SMILES	GLS inhibitor	G9a inh	JMJD2A Tudor inh	BAZ2B inh	HP1b chromo inh	L3MBTL1 block
CCOc1ccc2nc(N3CCCC(C(=O)Nc4ccccc4CC)C3)sc2c1 (stereo unspecified)	.	.	.	.	.	/
CC(/C=C/c1ccccc1)=N\NC(N)=S	.	?	.	?	?	.
CCc1cccc(NC(c2ccccc2)c2nnc(-c3ccccc3F)o2)c1 (stereo unspecified)	.	.	.	.	.	/
CCOC(=O)c1noc2nc(C)n(Cc3cccc([N+](=O)[O-])c3)c(=O)c12	.	.	.	.	.	/
COc1cc(OC)c2c(-c3ccccc3)cc(=O)oc2c1C(CCN1CCCC(C)C1)c1ccc2c(c1)OCO2 (stereo unspecified)	.	.	40µM	?	.	/
O=C(NC(NNc1ccc([N+](=O)[O-])cc1)(C(F)(F)F)C(F)(F)F)c1ccccc1Cl	.	?	?	?	.	.
O=C1CCN(S(=O)(=O)c2ccccc2)N1	.	11µM	.	.	.	.
CN(C)c1ccc(CNC(=O)CCCN2C(=O)CCn3nc(-c4cccn4C)cc32)cc1	.	?	?	40µM	.	/
COc1ccc(C(=S)N2CCN(c3ccccc3C)CC2)cc1	.	8.9µM	.	.	.	/
CCOC(=O)C1CCCN(C(=O)c2ccc3c(c2)N(Cc2ccc(Cl)cc2)C(=O)c2ccccc2S3=O)C1 (stereo unspecified)	.	.	.	.	.	/
COc1ccc(N2CCN(S(=O)(=O)c3ccc(OC)c(-c4noc(C)n4)c3)CC2)cc1	.	.	.	.	.	/
COc1ccc(OC)c(NC(=O)CS(=O)(=O)Cc2ccccc2)c1	.	/	.	.	.	/
CC(=O)/C(N=Nc1ccc(C(=O)O)cc1[N+](=O)[O-])=C(\C)O	.	?	.	56.2µM	.	/
O=[N+]([O-])c1cnccc1Nc1cccc(F)c1	.	7.1µM	.	?	.	.
COc1ccc(-c2nnc(NC(=O)C3=COCCO3)o2)cc1	.	.	.	28µM	.	.
O=C(NCc1ccccn1)Nc1cc(Cl)ccc1Cl	.	.	.	.	.	/
CN(C)CCNc1nc2sc3c(c2c(=O)n1-c1ccccc1)CCCCC3	.	.	.	.	.	/
CCC(=O)Nc1sc(C(=O)OC)c(C)c1C(=O)OC	?	28.2µM	.	.	.	.
COC(=O)c1ccc(N2CCOCC2)c(NC(=O)Nc2cccc(OC)c2)c1	.	45µM	.	.	.	.
CCCCOc1ccc(C(=O)CCN2CCCCC2)cc1	.	10µM	.	.	.	.
CCOC(=O)c1c(C)[nH]c(C)c1S(=O)(=O)N1CCN(c2ccc(F)cc2)CC1	.	/	.	71µM	.	/
O=C(Nc1ccc(Cl)cc1)Nc1ccccc1Sc1ncc([N+](=O)[O-])s1	.	/	?	28µM	.	/
O=S(=O)(O)c1ccc(O)cc1	.	.	/	/	/	/
CCCCOc1ccccc1CC1C(=O)Nc2ccc(Br)cc21 (stereo unspecified)	/	.	.	.	.	/
Cn1nc(C(=O)Nc2cc(F)ccc2F)c2c1-c1ccccc1SC2	.	.	.	.	.	/
SMILES	GLS inhibitor	G9a inh	JMJD2A Tudor inh	BAZ2B inh	HP1b chromo inh	L3MBTL1 block
COCCn1c(Cc2ccccc2)nnc1SCC(=O)Nc1oc(C)c2c(C)n[nH]c(=O)c12	.	14.1µM	.	.	.	.
COc1ccc(C2=Nn3c(C)nnc3SC2)cc1	.	45µM	.	?	.	/
NC(=O)c1ccc(N2CCN(c3ccccc3O)CC2)c([N+](=O)[O-])c1	11µM	?	.	?	.	.
Fc1ccccc1N1CCN(c2ncnc3onc(-c4cccc(Cl)c4)c23)CC1	.	.	.	.	.	/
Cc1ccc(NC(=O)Cn2c(=O)n(CCC(=O)NCc3ccccc3Cl)c(=O)c3ccccc32)cc1	.	.	.	?	.	/
Cc1ccc(SC(c2ccc(C)cc2)C(Cn2cncn2)C(=O)c2ccccc2)cc1 (stereo unspecified)	.	.	.	.	.	/
Cc1cc(C)nc(SCNC(=O)c2ccc(Cl)cc2)n1	.	50.1µM	?	.	.	/
Cc1ccc(S(=O)(=O)Nc2ccc(Br)cc2C(NCC(=O)O)c2ccccc2)cc1 (stereo unspecified)	.	?	.	.	.	.

High-throughput results from PubChem BioAssay.
